Values joined by “and” are separate entries in the source; they are usually repeats but may differ in a detail not shown here. Identical values can stand only once. This is part of a sample that, as a whole, favours compounds with a hit. Of some 79,000 tested, about 15% had one in any assay. Unmarked numbers belong to inactive results. Active and inactive are the calls of the source. No stated cut-off is given here; in the data, active means growth inhibition above about 70%; inactive means the rest.

One test in a line: NCI Yeast Anticancer Drug Screen. Data for the rad50 strain (AID 155).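 Further: 0% = growth of vehicle-only cultures of the same strain.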 The following applies: S. cerevisiae rad50 strain growth inhibition; at 50.0 µM; active compounds read high. The method, boiled down: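 Growth of the mutant yeast was measured after compound exposure and referenced to vehicle-treated cultures.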
`N.N.N.N.O=C([O-])C(=O)O.O=C([O-])C(=O)[O-].[Co+3]`: the growth inhibition is -2.9%.
Same read-out and setting: then `O=C1NC(=O)C(CC(C(=O)C(=O)Nc2ccccc2Cl)C(=O)c2ccc3ccccc3c2)C(=O)N1` (stereo not given), with -27.7%; and `CSCCC([NH-])C(=O)O.CSCCC([NH-])C(=O)O.[Cu+2]` (stereo not given), with -18.1%.
`CC(C)=NNC1=NC(CC(C)C)P(=O)(NCCCCNP2(=O)SC(NN=C(C)C)=NC2CC(C)C)S1` (stereo not given): the growth inhibition is -5.25%.
With `CCCCOS(C)(=O)=O`, the growth inhibition is 19.6%.
Same read-out and setting: then `CN(C)NP(c1ccccc1)c1ccccc1`, with -2.55%; and `NC(CO)Cc1ccccc1` (stereo not given), with -1.6% and 0.85%.
The same measure, in the same setting: then `O=C(CN1CCCCC1)c1ccc(Br)cc1`, with 15.7%.
Regarding `COc1ccc(N=NC(=O)NC(CC(C)C)C(=O)NCC(=O)O)cc1` (stereo not given), the growth inhibition is -0.8%.
Turning to `COc1cc(C(=O)O)cc(OC)c1OC`, the growth inhibition was -19.9%.
Consider `CCCCC[N+]1=Cc2cc(O)c(O)cc2CC1`, for which the growth inhibition is -11.1%.
As to `O=C(O)C(=O)Cc1ccc2c(c1)OCO2`, the growth inhibition was -3.8%.
Still for that read-out and setting: to `O=C1NCCCCC1Cl` (stereo not given) belongs -12.4%; to `COC(=O)N/N=C(\C)C(CN(C)C)C(c1ccccc1)c1c(O)c2ccccc2oc1=O` (stereo not given), 35.4%.
Same read-out and setting: then `Fc1ccc(C(Cl)(Cl)Cl)cc1`, with -8.9%; and `C=C[CH2][Sn]([CH3])([CH3])[CH2]C=C`, with 11.1%; and `CC(O)C[As](=O)(O)c1ccccc1Cl` (stereo not given), with 2.85%.
Same read-out and setting: then `NCCCP(c1ccccc1)c1ccccc1`, with 0.3%; and `O=C(O)c1cc[c]([Hg][S]c2ncnc3nc[nH]c23)cc1`, with 99% (active).
`Cc1ccc(C(C)(C)C)c(OP(=S)(S)Oc2cc(C)ccc2C(C)(C)C)c1.[Pb]`: the growth inhibition was 5.9%.
On to `CCOS(=O)(=O)OCC`, for which the growth inhibition is 1.2%.
Same read-out and setting: then `CCOC(=O)C(C)(C)C(OP(=S)(OCC)OCC)=C(C)C`, with 4.6%.
The same measure, in the same setting: then `CCCO[As](=O)(OCCC)OCCC`, with 5.55%; and `O=C(c1ccccc1)C1C(c2ccccc2)N1Cc1ccccc1` (stereo not given), with 0.35%.
The same measure, in the same setting: then `C1CSCCO1.[Cu+2].[O-][Cl+3]([O-])([O-])O`, with -7.6%; and `COc1ccc2[nH]cc(CN(C)C)c2c1`, with 21.4%; and `C=CCN1CCC23c4c5ccc(O)c4OC2C(=NN=C2CCC4(O)C6Cc7ccc(O)c8c7C4(CCN6CC=C)C2O8)CCC3(O)C1C5` (stereo not given), with 3.4%.
In the case of `Cc1cc(Cl)ccc1N`, the growth inhibition was 32.4%.
Still for that read-out and setting: to `COc1ccc(C(N)Cc2cc(OC)c(OC)c(OC)c2)cc1` (stereo not given) belongs -14.9%; to `O=C(Nc1ccc(Cl)cc1C(=O)c1ccccc1)c1ccc(Cl)cc1`, -5.95%; to `[Ni+2].[O-]c1ccc(Cl)cc1C=NCc1ccccn1.[O-]c1ccc(Cl)cc1C=NCc1ccccn1`, 94.3% (active).
The same measure, in the same setting: to `CCCCOCN(COCCCC)C(C)Cc1ccccc1` (stereo not given) belongs 11.7%; to `[C-]#[O+].[C-]#[O+].[C-]#[O+].[Ni].c1ccc([PH+](CC[PH+](c2ccccc2)c2ccccc2)CC[PH+](c2ccccc2)c2ccccc2)cc1`, 43.9%.
Same read-out and setting: to `O=C([O-])C(F)(F)C(F)(F)F.[C-]#[O+].[C-]#[O+].[C-]#[O+].[C-]#[O+].[C-]#[O+].[Mn]` belongs -8%; to `CC1CCC(OC(=O)CCl)CC1` (stereo not given), 18.1%; to `CCCCNCCc1cccnc1`, 33.5%.
As to `COc1cccc(C=C(C#N)C#N)c1OC`, the growth inhibition was -9.8%.
Same read-out and setting: then `Cc1ccc(O)c(Cl)c1`, with -1%; and `O=CNc1ccc(Cl)cc1C(=O)c1ccccc1`, with 9.8%.
On the same count and under the same terms, to `CC1(C)OCC(C2NC2C2COC(C)(C)O2)O1` (stereo not given) belongs -4.55%.

A further test can be described thus: NCI Yeast Anticancer Drug Screen. Data for the mec2-1 strain (AID 157). The following applies: S. cerevisiae mec2-1 strain, at 50.0 µM, active compounds read high. The method in brief:
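Test agents were screened against the mec2-1 yeast strain, with defined DNA repair or cell cycle alteration. Growth was scored as inhibition against vehicle-only controls.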
With `N.N.N.N.O=C([O-])C(=O)O.O=C([O-])C(=O)[O-].[Co+3]`, the growth inhibition was 1.5%.
Turning to `O=C1NC(=O)C(CC(C(=O)C(=O)Nc2ccccc2Cl)C(=O)c2ccc3ccccc3c2)C(=O)N1` (stereo not given), the growth inhibition was 7.8%.
Take `CSCCC([NH-])C(=O)O.CSCCC([NH-])C(=O)O.[Cu+2]` (stereo not given): the growth inhibition was 7.95%.
`CC(C)=NNC1=NC(CC(C)C)P(=O)(NCCCCNP2(=O)SC(NN=C(C)C)=NC2CC(C)C)S1` (stereo not given): the growth inhibition is 17.5%.
As for `CCCCOS(C)(=O)=O`, the growth inhibition was -13.8%.
As to `CN(C)NP(c1ccccc1)c1ccccc1`, the growth inhibition is -3.8%.
Still for that read-out and setting: then `NC(CO)Cc1ccccc1` (stereo not given), with 0.3% and -4%; and `O=C(CN1CCCCC1)c1ccc(Br)cc1`, with 6.1%.
On the same count and under the same terms, to `COc1ccc(N=NC(=O)NC(CC(C)C)C(=O)NCC(=O)O)cc1` (stereo not given) belongs 2.45%; to `COc1cc(C(=O)O)cc(OC)c1OC`, -19.6%.
As for `CCCCC[N+]1=Cc2cc(O)c(O)cc2CC1`, the growth inhibition was -5.7%.
`O=C(O)C(=O)Cc1ccc2c(c1)OCO2`: the growth inhibition is -19.3%.
Turning to `O=C1NCCCCC1Cl` (stereo not given), the growth inhibition was -1.1%.
The same measure, in the same setting: to `COC(=O)N/N=C(\C)C(CN(C)C)C(c1ccccc1)c1c(O)c2ccccc2oc1=O` (stereo not given) belongs 28.9%; to `Fc1ccc(C(Cl)(Cl)Cl)cc1`, -33.5%.
The same measure, in the same setting: to `C=C[CH2][Sn]([CH3])([CH3])[CH2]C=C` belongs 4.35%; to `CC(O)C[As](=O)(O)c1ccccc1Cl` (stereo not given), 25.5%.
Consider `NCCCP(c1ccccc1)c1ccccc1`, for which the growth inhibition was 0.4%.
Same read-out and setting: then `O=C(O)c1cc[c]([Hg][S]c2ncnc3nc[nH]c23)cc1`, with 98.3% (active); and `Cc1ccc(C(C)(C)C)c(OP(=S)(S)Oc2cc(C)ccc2C(C)(C)C)c1.[Pb]`, with -1.85%; and `CCOS(=O)(=O)OCC`, with -12.1%.
Same read-out and setting: then `CCOC(=O)C(C)(C)C(OP(=S)(OCC)OCC)=C(C)C`, with 12.4%; and `CCCO[As](=O)(OCCC)OCCC`, with 6.95%.
On the same count and under the same terms, to `O=C(c1ccccc1)C1C(c2ccccc2)N1Cc1ccccc1` (stereo not given) belongs 12.2%; to `C1CSCCO1.[Cu+2].[O-][Cl+3]([O-])([O-])O`, -10.6%.
On to `COc1ccc2[nH]cc(CN(C)C)c2c1`, for which the growth inhibition was -7.6%.
Same read-out and setting: to `C=CCN1CCC23c4c5ccc(O)c4OC2C(=NN=C2CCC4(O)C6Cc7ccc(O)c8c7C4(CCN6CC=C)C2O8)CCC3(O)C1C5` (stereo not given) belongs 2.5%; to `Cc1cc(Cl)ccc1N`, 6.1%; to `COc1ccc(C(N)Cc2cc(OC)c(OC)c(OC)c2)cc1` (stereo not given), 6.1%.
Same read-out and setting: to `O=C(Nc1ccc(Cl)cc1C(=O)c1ccccc1)c1ccc(Cl)cc1` belongs 10.1%.
In the case of `[Ni+2].[O-]c1ccc(Cl)cc1C=NCc1ccccn1.[O-]c1ccc(Cl)cc1C=NCc1ccccn1`, the growth inhibition was 96.7% (active).
Turning to `CCCCOCN(COCCCC)C(C)Cc1ccccc1` (stereo not given), the growth inhibition is -3.3%.
Take `[C-]#[O+].[C-]#[O+].[C-]#[O+].[Ni].c1ccc([PH+](CC[PH+](c2ccccc2)c2ccccc2)CC[PH+](c2ccccc2)c2ccccc2)cc1`: the growth inhibition was 38.5%.
The same measure, in the same setting: then `O=C([O-])C(F)(F)C(F)(F)F.[C-]#[O+].[C-]#[O+].[C-]#[O+].[C-]#[O+].[C-]#[O+].[Mn]`, with -29%.
Same read-out and setting: to `CC1CCC(OC(=O)CCl)CC1` (stereo not given) belongs 19.4%.
The same measure, in the same setting: then `CCCCNCCc1cccnc1`, with 13.8%; and `COc1cccc(C=C(C#N)C#N)c1OC`, with -8.05%; and `Cc1ccc(O)c(Cl)c1`, with 5.4%.
Consider `O=CNc1ccc(Cl)cc1C(=O)c1ccccc1`, for which the growth inhibition is -0.35%.
Same read-out and setting: to `CC1(C)OCC(C2NC2C2COC(C)(C)O2)O1` (stereo not given) belongs -6.85%.

For the origin of these results see PubChem BioAssay (NCI).
